The list is not random: actives were taken first. Their share in the collection is about 6.9%.
Vif-A3F inh: blocks the Vif interaction with APOBEC3F | HeLa A3F-eYFP + Vif (tagged APOBEC3F with the HIV-1 protein that degrades it), YFP fluorescence increase | Potency, µM (highest dose often 46.1 µM), for the others: top-dose activity, negative = active | 390,000 compounds, 0.2% hits | AID 602313; note: potency is the fitted concentration of half-maximal effect; % of control where 0% means no effect; nearly all actives have a fitted effect of over 65% in size
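HeLa cells stably expressing Vif plus C-terminally eYFP-tagged A3F were seeded, incubated overnight at 37 deg C, dosed with compound, incubated overnight again at 37 deg C. Yellow fluorescence (Ex 488/Em 500-530) reported blocked Vif-mediated A3F-eYFP degradation.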
Vif-A3G inh: blocks the Vif interaction with human APOBEC3G; HeLa A3G-eYFP + Vif (tagged APOBEC3G with the HIV-1 protein that degrades it), YFP fluorescence, overnight; 410,000 compounds, 0.076% hits; AID 602310; Potency, µM (titrated, usually from 46.1 µM), without a hit: at the highest dose activity, negative = active, usual class: inhibitors; Q9HC16; note: potency is the fitted concentration of half-maximal effect; % is set by controls: 0 for no effect and ±100 for the full control effect; nearly all actives have a fitted effect of over 60% in size
Target sequence (Q9HC16 whole entry, looked up): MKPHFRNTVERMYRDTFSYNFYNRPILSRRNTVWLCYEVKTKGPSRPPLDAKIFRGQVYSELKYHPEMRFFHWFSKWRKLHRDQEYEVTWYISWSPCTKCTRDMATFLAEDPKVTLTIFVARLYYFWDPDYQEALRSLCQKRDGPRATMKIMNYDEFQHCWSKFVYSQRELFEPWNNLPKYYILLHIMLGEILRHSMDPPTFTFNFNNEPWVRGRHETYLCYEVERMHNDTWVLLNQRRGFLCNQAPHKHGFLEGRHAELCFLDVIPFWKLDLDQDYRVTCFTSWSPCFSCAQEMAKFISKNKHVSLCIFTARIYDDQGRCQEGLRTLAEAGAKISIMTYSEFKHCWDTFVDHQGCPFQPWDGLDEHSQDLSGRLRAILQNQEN
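Read-out is eYFP fluorescence (Ex 488/Em 500-530) from Vif-expressing HeLa A3G-eYFP cells; more signal means A3G escaped Vif-mediated degradation. Cells plated overnight, compound pinned in, incubated overnight at 37 deg C.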
Giardia killer: Giardia lamblia killing | Giardia lamblia trophozoite viability | activity change, % at 7.66 µM, hits read low | 340,000 compounds, 0.15% hits; in the data active = activity change below about -80%; inconclusive = between about -30% and that limit;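 note: parasites exposed to compound for two days anaerobically before the ATP read; % is set by controls: 0 for no effect and ±100 for the full control effect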
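ATP-content bioluminescence gauges trophozoite survival. Cells (100/well) receive compound and incubate anaerobically for 48 hrs at 37 deg C; detection reagent follows for 15-30 min at room temperature.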
IL-1B inflam inh: inhibitors of inflammasome signaling (IL-1 beta secretion). THP-1 LPS/ATP IL-1B secretion, AlphaLISA, 16 h; hits give low values. activity change, % at 57.5 µM. 360,000 compounds, 4.7% hits; in the data active = activity change below about -50%; inconclusive = mostly about -30% to -49%; note: % is set by controls: 0 for no effect and ±100 for the full control effect
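THP-1 cells pretreated 1 hr with compounds (up to 57.5 uM final), then stimulated with LPS (250 ng/mL final) plus ATP (1.25 mM final); secreted IL-1B measured by AlphaLISA after 16 hr, decreased signal indicating inhibition.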
SW480 rerep: DNA re-replication induction in SW480 cells | Potency, µM (highest dose often 46.1 µM), for inactives: top-dose re-replication activation, most hits filed as activators | 340,000 compounds, 1.8% hits | AID 624297 | SW480 DNA re-replication, Hoechst DNA content imaging, 48 h; note: potency is the fitted concentration of half-maximal effect; % of control where 0% means no effect; nearly all actives have a fitted effect of over 55% in size
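Treated cells incubate 48 hr (37 C, 5% CO2), are stained 40 min with Hoechst, and nuclear fluorescence is enumerated; a rise in nuclei with high DNA signal marks re-replication.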
MCF10A rerep: induces DNA re-replication in MCF 10a normal breast cells; Potency, µM (titrated, usually from 46.1 µM), without a hit: at the top dose activity, positive = re-replication, actives largely listed as activators; MCF 10A DNA re-replication, Hoechst nuclear intensity, 48 h; 350,000 compounds, 2.9% hits; note: potency is the fitted concentration of half-maximal effect; % of control where 0% means no effect; nearly all actives have a fitted effect of over 50% in size
An asterisk follows results filed as active; ? = inconclusive; . = no result given; [ ] = remark or other dose. Unless noted, calls come from the whole dose curve; as a rule, active = well fitted curve in the direction sought with a large enough effect; inconclusive = small, poorly fitted or top-dose-only effect, or another doubt; inactive = no such curve, though single readings can be large; an effect the other way counts as inactive or inconclusive.

SMILES	Vif-A3F inh	Vif-A3G inh	Giardia killer	IL-1B inflam inh	SW480 rerep	MCF10A rerep
O=C(CCNC(=O)c1ccccc1Cl)Nc1nc(-c2ccc(F)cc2)cs1	3%	-6%	-7	-69*	-6%	4%
COc1ccc(O)c(/C=N/n2c(-c3ccco3)csc2=Nc2cccnc2)c1	-11%	2%	6	0	4%	27%
O=C(COC(=O)/C=C/c1ccc2ccccc2n1)NNC(=O)c1ccc([N+](=O)[O-])cc1	3%	-11%	14	-53*	-4%	?
O=C(COc1ccc2c(c1)CCC2)N1CCc2ccccc21	1%	-2%	-9	-13	?	26µM*
Cc1nc2scc(C)n2c(=O)c1S(=O)(=O)Nc1cccc(C(F)(F)F)c1	0%	-1%	.	.	.	.
COc1ccc(C2=NN(C(=O)c3ccccc3)C(c3ccc(OC)c(OC)c3)C2)cc1OC (centres undefined)	7%	-1%	18	?	-6%	14%
Cc1cc(N2CCN(Cc3cn(C)nc3-c3cccc(Cl)c3)CC2)cc(C)n1	4%	-28%	-9	-82*	23µM*	?
Cc1ccc(Cn2cnc3c(cnn3C(C)(C)C)c2=O)cc1F	.	4%	.	.	.	.
Cc1ccccc1N1C(=O)C(Oc2ccc(Cl)cc2)C1CNC(C)(C)C (centres undefined)	-26%	0%	28	-55*	?	12%
Cc1ccc(OCCOC(=O)Nc2ccccc2)cc1	0%	0%	3	0	-2%	3%
OCCN(Cc1ccccc1)C(=S)Nc1ccc(Cl)cc1Cl	-7%	-3%	1	-56*	?	4%
COc1ccc(C(=O)n2nc(-c3ccco3)nc2NCc2cccs2)cc1	0%	-10%	.	.	.	.
CC(=O)c1ccc(NC(=O)C2CCC(CNS(=O)(=O)c3cccs3)CC2)cc1 (centres undefined)	0%	4%	.	.	.	.
COc1ccc2cc(-c3cc(C(=O)OCC(=O)NC4CCS(=O)(=O)C4)c4ccccc4n3)ccc2c1 (centres undefined)	-2%	-11%	-88*	-19	?	7.3µM*
C=C1[C@@H](O)[C@H](Cc2ccccc2)N(Cc2ccccc2Br)S1(=O)=O	10%	?	-7	-102*	-1%[9.22 µM]	21µM*
CCOc1cc(/C=C2\SC(N)=NC2=O)ccc1O	-3%	-10%	-3	-9	1%	8%
COc1cc(NC(=O)NCCN2CCN(c3ccc(Cl)cc3)CC2)ccc1C	0%	0%	-3	-60*	?	?
CCOc1ccccc1C(=O)N1CCc2cc(OC)c(OC)cc2C1COc1ccc2c(C)cc(=O)oc2c1 (centres undefined)	-4%	0%	.	.	.	.
CC(=O)c1sc(-c2ccc(Cl)cc2)nc1C	8%	2%	5	13	-7%	0%
CN(C)c1ccc(/C=C2\CCc3ccccc32)cc1	.	1%	.	.	.	.
CC1CCN(Cc2c(O)ccc3c(=O)c(-c4nc5ccccc5s4)c(N)oc23)CC1	3%	3%	-1	41	15%	19%
CCCc1nc2ccccc2c(C(=O)OCC(=O)Nc2cccc(S(=O)(=O)N3CCOCC3)c2)c1CC	1%	-1%	18	-10	11%	?
COc1cccc(NC(=O)Cn2nc(C)c3c(C)n(-c4ccccc4)nc3c2=O)c1	-8%	4%	.	.	.	.
NC(N)=Nc1nc(-c2ccccc2)c2cc(F)ccc2n1	15%	6%	2	-90*	8%[1.84 µM]	?
COC(=O)c1c(N)n(CCCN2CCOCC2)c2nc3ccccc3nc12	1%	5%	2	-30	?	?
COc1cccc(N2C(=O)C(CC(=O)Nc3cccc(F)c3)N(C(C)C)C2=O)c1 (centres undefined)	-8%	-4%	.	.	.	.
Cc1ccc(C)c(CS(=O)(=O)c2cn(CC(=O)N(C(C)C)C(C)C)c3ccccc23)c1	-18%	0%	.	.	.	.
O=C(/C=C/c1ccc(Cl)cc1Cl)N1CCN(c2ccccc2[N+](=O)[O-])CC1	11%	4%	-20	-60*	?	8%
O=C(/C=C/c1c(Cl)cccc1Cl)NCCCn1ccnc1	3%	-6%	0	-6	?	23µM*

Compound activity from PubChem.
